The record followed here is PubChem BioAssay (NCATS).

The structures appear in SMILES notation. Where “and” joins values, the source holds several entries; their conditions need not be identical. Equal values may be shown once. Inconclusive results are not listed. Calls of active or inactive are those of the source. Unless noted, calls follow the shape of the dose curve; as a rule, active = well fitted curve in the direction sought with a large enough effect in the repeat runs; inconclusive = weak or mixed curves; inactive = no such curve, though single readings can be large; an effect the other way counts as inactive or inconclusive.

Assay [1] is described as follows: Primary qHTS for small molecule stabilizers of the endoplasmic reticulum resident proteome: Secreted ER Calcium Modulated Protein (SERCaMP) assay (AID 1508630; active = well fitted curve in the direction sought with a large enough effect; an effect the other way counts as inactive or inconclusive). The method, boiled down:
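GLuc-SERCaMP-expressing SH-SY5Y cells, pretreated 16 h with compound, are challenged with thapsigargin to empty ER calcium stores; after 4 h, coelenterazine is added directly to the medium and luminescence is imaged.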
For orientation: qHTS replaces the single test concentration by a dilution series.

Assay [2] can be described thus: A High-Content qHTS Against Drug Library for the Identification of Small Molecules that Inhibit DYT1 Early Onset Primary Dystonia-Associated Cell Pathology (AID 1645839; calls by dose curve; also: potency is read from the fitted curve at half-maximal effect). The method, boiled down: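 Flp-In T-REx 293 cells with tetracycline-inducible EGFP-delE hTOR1A (WT EGFP-hTOR1A as reference), 800 cells/well; compound added with tetracycline, 48 h at 37 C. Fixed, permeabilized cells imaged; %pathology (punctate TorsinA) primary, cell count counterscreen.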

The target in assay [3] is Cytochrome P450 2D6 (Homo sapiens) (UniProt P10635). The assay is described as follows: Cytochrome P450 family 2 subfamily D member 6 (CYP2D6) small molecule antagonists: luciferase biochemical (cell-free) qHTS assay (AID 1645840). Also: nearly all actives have a fitted effect of over 55% in size. Also: potency is read from the fitted curve at half-maximal effect. In short, it runs like this:
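P450-Glo luminescent screen: recombinant CYP2D6 enzyme–proluciferin substrate mix preincubated with compound 10 min at room temperature, then NADPH regeneration added for 1 h at room temperature. Detection reagent added for 20 min; luciferin light read as relative luminescence units.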

In assay [4] the target is Cytochrome P450 3A4 (Homo sapiens) (UniProt P08684). The assay is described as follows: Cytochrome P450 family 3 subfamily A member 4 (CYP3A4) small molecule antagonists: luciferase qHTS assay (AID 1645841). Also: nearly all actives have a fitted effect of over 45% in size. Also: potency is read from the fitted curve at half-maximal effect. In short, it runs like this: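 P450-Glo CYP3A4 enzyme with proluciferin substrate preincubated 10 min with compound at room temperature, then NADPH regeneration 1 h. Luciferin detection reagent added for 20 min; luminescence recorded. Ketoconazole positive control.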

The target in assay [5] is Cytochrome P450 2C9 (Homo sapiens) (UniProt P11712). The assay is described as follows: Cytochrome P450 family 2 subfamily C member 9 (CYP2C9) small molecule antagonists: luciferase biochemical (cell-free) qHTS assay (AID 1645842). Also: nearly all actives have a fitted effect of over 55% in size. Also: potency is read from the fitted curve at half-maximal effect. The method, boiled down: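 Luminescence, after 20 min with luciferin detection reagent, reflected CYP2C9 turnover during a 1 h NADPH-driven reaction at 37C. Enzyme-substrate mix contained 0.4% bovine serum albumin and was preincubated with compound 10 min at room temperature.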

Assay [6] can be described thus: Primary qHTS for inhibitors of nuclear receptor binding SET domain protein 2 (NSD2) in an isogenic RCH-ACV NSD2 p.E1099K mutant (9B) (AID 1645876; active = well fitted curve in the direction sought with a large enough effect; an effect the other way counts as inactive or inconclusive; also: nearly all actives have a fitted effect of over 70% in size; also: potency is read from the fitted curve at half-maximal effect).

Cytochrome P450 3A4 (Homo sapiens), sequence (P08684 whole entry, looked up): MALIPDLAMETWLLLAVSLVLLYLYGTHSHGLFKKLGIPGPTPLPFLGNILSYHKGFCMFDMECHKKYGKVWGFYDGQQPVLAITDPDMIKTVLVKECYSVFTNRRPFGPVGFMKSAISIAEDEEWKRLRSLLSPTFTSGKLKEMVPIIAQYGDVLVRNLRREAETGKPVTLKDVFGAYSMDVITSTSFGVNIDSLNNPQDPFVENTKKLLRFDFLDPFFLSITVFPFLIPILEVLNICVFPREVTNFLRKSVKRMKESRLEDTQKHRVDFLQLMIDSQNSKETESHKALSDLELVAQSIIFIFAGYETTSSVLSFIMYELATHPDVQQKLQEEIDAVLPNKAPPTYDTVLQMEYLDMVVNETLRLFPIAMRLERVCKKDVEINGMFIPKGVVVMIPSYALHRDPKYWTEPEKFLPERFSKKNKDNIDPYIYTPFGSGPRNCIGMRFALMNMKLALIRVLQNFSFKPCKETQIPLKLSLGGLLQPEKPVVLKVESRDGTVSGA
Cytochrome P450 2C9 (Homo sapiens), sequence (P11712 whole entry, looked up): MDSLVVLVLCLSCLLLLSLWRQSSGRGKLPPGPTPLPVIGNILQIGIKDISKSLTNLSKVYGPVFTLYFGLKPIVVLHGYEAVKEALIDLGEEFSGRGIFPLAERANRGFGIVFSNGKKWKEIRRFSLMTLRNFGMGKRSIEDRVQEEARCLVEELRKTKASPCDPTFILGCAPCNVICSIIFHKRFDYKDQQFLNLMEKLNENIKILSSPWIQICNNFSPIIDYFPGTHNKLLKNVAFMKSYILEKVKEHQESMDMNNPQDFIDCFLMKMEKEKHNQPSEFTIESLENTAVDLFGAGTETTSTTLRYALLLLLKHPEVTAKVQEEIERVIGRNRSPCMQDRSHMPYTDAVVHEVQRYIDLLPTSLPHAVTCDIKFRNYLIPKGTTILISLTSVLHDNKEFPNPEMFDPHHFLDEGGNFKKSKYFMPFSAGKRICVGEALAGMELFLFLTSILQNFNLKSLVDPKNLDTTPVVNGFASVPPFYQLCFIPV
Cytochrome P450 2D6 (Homo sapiens), sequence (P10635 whole entry, looked up): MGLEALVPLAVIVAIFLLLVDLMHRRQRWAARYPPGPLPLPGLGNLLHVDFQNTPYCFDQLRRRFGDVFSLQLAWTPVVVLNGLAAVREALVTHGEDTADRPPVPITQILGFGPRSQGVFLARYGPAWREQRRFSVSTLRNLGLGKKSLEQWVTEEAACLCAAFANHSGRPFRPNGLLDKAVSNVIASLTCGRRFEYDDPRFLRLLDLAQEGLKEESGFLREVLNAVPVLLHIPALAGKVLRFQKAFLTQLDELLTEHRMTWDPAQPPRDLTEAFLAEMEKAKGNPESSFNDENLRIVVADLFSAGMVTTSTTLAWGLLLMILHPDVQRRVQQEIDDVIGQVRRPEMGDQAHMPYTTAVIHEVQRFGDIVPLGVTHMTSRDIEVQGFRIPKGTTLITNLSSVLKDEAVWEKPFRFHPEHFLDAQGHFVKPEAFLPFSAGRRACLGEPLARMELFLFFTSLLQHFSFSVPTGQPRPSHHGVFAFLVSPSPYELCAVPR

With `NC(=O)NC1N=C([O][Al])NC1=O` (stereo not drawn), the Potency entry in assay [1], in assay [2], in assay [5] and in assay [6] was “inactive” throughout. Besides, the Potency in assay [3] is 13.8 µM (active); in assay [4], 5.49 µM (active).
Consider `COCCOCC(OC)OC`, for which the Potency result in assay [1], in assay [2], in assay [3], in assay [4], in assay [5] and in assay [6] was “inactive” in each case.
`CC(=O)N(CC(=O)N(C)C)c1ccccc1`: the Potency entry in assay [1], in assay [2], in assay [3], in assay [4], in assay [5] and in assay [6] was “inactive” in each case.
Consider `CCCc1c2oc(C(=O)O)cc(=O)c2cc2c(=O)cc(C(=O)O)n(CC)c12`, for which the Potency result in assay [1], in assay [2], in assay [3], in assay [5] and in assay [6] was “inactive” each time.
For the compound `Nc1ccc2c(c1)CN1C(=O)c3ccccc3C1=N2`, the Potency result in assay [1] and in assay [2] was “inactive” throughout. The figures for the Potency in assay [3], in assay [5] and in assay [6] were 1.69 µM (active), 4.25 µM (active) and 7.31 µM (active), respectively.
In the case of `C[C@@H]1C[C@H]2[C@@H]3CCC4=CC(=O)C=C[C@]4(C)[C@@]3(F)[C@@H](O)C[C@]2(C)[C@@]1(O)C(=O)COC(=O)c1ccncc1`, the Potency result in assay [1], in assay [2] and in assay [6] was “inactive” each time. Moreover, the Potency in assay [3] is 1.23 µM (active); in assay [5] it was 2.45 µM (active).
Turning to `O=C1CC2(CCCC2)CC(=O)N1CCNCC1COc2ccccc2O1` (stereo not drawn), the Potency entry in assay [1], in assay [2], in assay [5] and in assay [6] was “inactive” each time. Besides, in assay [3], the Potency was 0.49 µM (active).
Take `Cc1cccc(C)c1NC(=O)c1ccc(N)cc1`: the Potency result in assay [1], in assay [2], in assay [3], in assay [5] and in assay [6] was “inactive” in each case.
For the compound `Cc1nc([N+](=O)[O-])cn1-c1ccc([N+](=O)[O-])cc1`, the Potency result in assay [1], in assay [2], in assay [3], in assay [5] and in assay [6] was “inactive” each time.
With `CC(=O)Oc1ccc(C2(c3ccc(OC(C)=O)cc3)Oc3ccccc3NC2=O)cc1`, the Potency entry in assay [1] and in assay [3] was “inactive” in each case. In addition, the Potency in assay [2] was 12.6 µM (active); in assay [5], 1.74 µM (active); in assay [6], 8.17 µM (active).
Take `CN(CC1(C)CCCO1)S(=O)(=O)c1ccc(Cl)c(S(N)(=O)=O)c1` (stereo not drawn): the Potency result in assay [1], in assay [2], in assay [3], in assay [5] and in assay [6] was “inactive” each time.
As for `COc1cc(NS(=O)(=O)c2ccc(N)cc2)nc(C)n1`, the Potency result in assay [1], in assay [2], in assay [3], in assay [5] and in assay [6] was “inactive” throughout.
For the compound `Cc1ncc(CO)c(CO)c1O`, the Potency result in assay [1], in assay [2], in assay [3], in assay [5] and in assay [6] was “inactive” each time.
With `CC(=O)Nc1ccc(S(=O)(=O)Nc2cc(C)on2)cc1`, the Potency result in assay [1], in assay [2], in assay [3], in assay [5] and in assay [6] was “inactive” throughout.
`CC(NC(CCc1ccccc1)C(=O)O)C(=O)N1C(=O)N(C)CC1C(=O)O` (stereo not drawn): the Potency result in assay [1], in assay [2], in assay [3], in assay [5] and in assay [6] was “inactive” in each case.
Take `CC(CC(C#N)(c1ccccc1)C(C)C)N(C)C` (stereo not drawn): the Potency entry in assay [1], in assay [2], in assay [5] and in assay [6] was “inactive” each time. The Potency in assay [3] is 8.71 µM (active).
Regarding `CCCCCC[C@@H](CCC)C(=O)O`, the Potency result in assay [1], in assay [2], in assay [3], in assay [5] and in assay [6] was “inactive” throughout.
`CC(C(=O)O)c1ccc(/C=C2\CCCCC2=O)cc1` (stereo not drawn): the Potency entry in assay [1], in assay [2], in assay [3], in assay [5] and in assay [6] was “inactive” in each case.
`O=C(O)c1[nH]n(-c2ccc(S(=O)(=O)O)cc2)c(=O)c1N=Nc1ccc(S(=O)(=O)O)cc1`: the Potency entry in assay [1], in assay [2], in assay [3], in assay [5] and in assay [6] was “inactive” each time.
As for `Cc1ccccc1C(=O)N1CC/C(=N\OS(=O)(=O)O)c2ccc(Cl)cc21`, the Potency result in assay [1], in assay [2], in assay [3] and in assay [6] was “inactive” throughout. For the same compound, in assay [5], the Potency was 8.71 µM (active).
As for `CCN1CCCC1CN` (stereo not drawn), the Potency result in assay [1], in assay [2], in assay [3], in assay [5] and in assay [6] was “inactive” throughout.
As for `CCS(=O)(=O)c1ccc(OC)c(C(=O)OC)c1`, the Potency result in assay [1], in assay [2], in assay [3], in assay [5] and in assay [6] was “inactive” throughout.
With `Cc1ccc(C(C)OC(=O)C2(C)CCC(C(=O)O)C2(C)C)cc1` (stereo not drawn), the Potency entry in assay [1], in assay [2], in assay [3], in assay [5] and in assay [6] was “inactive” each time.
Take `Nc1ccc([N+](=O)[O-])c(C(F)(F)F)c1`: the Potency entry in assay [1], in assay [2], in assay [3], in assay [5] and in assay [6] was “inactive” throughout.
Regarding `CC(C)OP(=O)(CP(=O)(OC(C)C)OC(C)C)OC(C)C`, the Potency entry in assay [1], in assay [2], in assay [3], in assay [5] and in assay [6] was “inactive” in each case.
`CN1CCN(N)CC1`: the Potency result in assay [1], in assay [2], in assay [3], in assay [5] and in assay [6] was “inactive” each time.
With `CCN(CC)C(=O)C1CN2CCc3cc(OC)c(OC)cc3C2CC1OC(C)=O` (stereo not drawn), the Potency entry in assay [1], in assay [2], in assay [3], in assay [5] and in assay [6] was “inactive” in each case.
On to `OC1(c2ccc(Cl)c(C(F)(F)F)c2)CCN(CCCC(c2ccc(F)cc2)c2ccc(F)cc2)CC1`, for which the Potency entry in assay [1] was “inactive”. Besides, the Potency in assay [2] is 4.47 µM (active); in assay [3] it was 1.23 µM (active); in assay [5], 15.5 µM (active); in assay [6], 4.22 µM (active) and 3.25 µM (active).
On to `CCCCN(CCN(CCCC)C(=O)N1CCOCC1)C(=O)N1CCOCC1`, for which the Potency result in assay [1], in assay [2], in assay [3], in assay [5] and in assay [6] was “inactive” in each case.
